According to PubChem BioAssay (Tox21):
Records with an inconclusive call do not appear. Where a call stands in place of a potency, no number is given. Calls of active or inactive are those of the source. Calls come from the whole dose curve; as a rule, active = well fitted curve in the direction sought with a large enough effect in the repeat runs; inconclusive = weak or mixed curves; inactive = no such curve, though single readings can be large; an effect the other way counts as inactive or inconclusive.

Experiment: A CellTox Green Cytotoxicity Assay to monitor cytotoxicity in HepG2 cells - 24 hour (AID 1224878); note: nearly all actives have a fitted effect of over 45% in size; note: potency is the fitted concentration of half-maximal effect
Conditions: CellTox Green fluorescence; series mostly up to 76.8 µM
How it was run: (§1)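 Measurements at 0, 8, 16, 24, 32 and 40 h of treatment captured CellTox Green fluorescence in HepG2 cells that had been co-plated with reagent and preincubated 5 h at 37 C/5% CO2.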

Q: For `CC(O)C(CO)C(C)O` (centres undefined), which Potency is on record?
A: inactive

Q: Which Potency does the source give for `Cc1cc(O)c(Cl)cc1C` here?
A: 49 µM (active)

Q: Which cytotoxicity does the source give for `CCCCCCCCCCCCCCCCN(C)C` here?
A: 1.92% [at 6.97 µM] (inactive)

Q: For `Cc1ccc2ccccc2n1`, which Potency is on record?
A: inactive

Q: Which Potency does the source give for `CCCCC(CC)COC(=O)CC#N` (centres undefined) here?
A: inactive

Q: Which Potency does the source give for `CCCCCCCCCCCBr` here?
A: inactive

Q: Which Potency does the source give for `COC(=O)C(c1ccccc1Cl)N1CCc2sccc2C1` (centres undefined) here?
A: inactive

Q: Which Potency does the source give for `CCO/C=C1\N=C(c2ccccc2)OC1=O` here?
A: inactive

Q: With `C=CCN(CC=C)CC=C` as the molecule, how does the Potency read?
A: inactive

Q: With `CC[N+](C)(CC)CC` as the molecule, how does the Potency read?
A: inactive

Q: For `C/C(Cl)=C/CCl`, which Potency is on record?
A: inactive

Q: With `C=CC(C)(CCC=C(C)C)OC(=O)C(C)C` (centres undefined) as the molecule, how does the Potency read?
A: inactive

Q: Which Potency does the source give for `CCCCC(O)/C=C(C)/C=C/C=C/C(=O)N1CCCC1=O` (centres undefined) here?
A: inactive

Q: With `CCOCCOCCOC(C)=O` as the molecule, how does the Potency read?
A: inactive

Q: With `CC12CCCC=C1C(=O)OC2=O` (centres undefined) as the molecule, how does the Potency read?
A: inactive

Q: Which Potency does the source give for `CCCc1ccc(O)c(OC)c1` here?
A: inactive

Q: Which Potency does the source give for `COc1cc(OC)cc(OC)c1` here?
A: inactive

Q: With `CCCCCCC(=O)c1ccccc1` as the molecule, how does the Potency read?
A: inactive

Q: Which Potency does the source give for `CC(=O)SC[C@@H](C)C(=O)N1CCC[C@H]1C(=O)N[C@@H](Cc1ccccc1)C(=O)O` here?
A: inactive

Q: Which Potency does the source give for `CN(C)CCc1c[nH]c2ccc(C[C@H]3COC(=O)N3)cc12` here?
A: inactive

Q: For `CCCCCCCCS(=O)(=O)O`, which Potency is on record?
A: inactive

Q: With `CC(C)(C)C(=O)NCCCC(=O)O` as the molecule, how does the Potency read?
A: inactive

Q: Which Potency does the source give for `CC(C)(C)NCC(O)COc1cccc2c1CCC(=O)N2` (centres undefined) here?
A: inactive

Q: With `O=C(c1ccccc1)c1cccc(O)c1` as the molecule, how does the Potency read?
A: inactive

Q: With `CCNC(=O)C(C)OC(=O)Nc1ccccc1` (centres undefined) as the molecule, how does the Potency read?
A: inactive

Q: With `Cc1ccccc1OCC(=O)O` as the molecule, how does the Potency read?
A: inactive

Q: With `Nc1nc(Cl)cc(Cl)n1` as the molecule, how does the Potency read?
A: inactive

Q: For `O=C(O)Cc1c(Cl)ccc(Cl)c1Cl`, which Potency is on record?
A: inactive

Q: Which Potency does the source give for `CCCCCC(=O)CC` here?
A: inactive

Q: With `CC(C)(Sc1cc(C(C)(C)C)c(O)c(C(C)(C)C)c1)Sc1cc(C(C)(C)C)c(O)c(C(C)(C)C)c1` as the molecule, how does the Potency read?
A: inactive

Q: With `COc1cc(S(N)(=O)=O)cc(C(=O)O)c1OC` as the molecule, how does the Potency read?
A: inactive

Q: For `C=CCCCCCCCCCCCCCC`, which cytotoxicity is on record?
A: 1.07% [at 15.8 µM] (inactive)

Q: With `CC(C)(C)c1ccc(C(=O)CCCCl)cc1` as the molecule, how does the Potency read?
A: inactive

Q: For `CN(C)CCC[C@@]1(c2ccc(F)cc2)OCc2cc(C#N)ccc21`, which Potency is on record?
A: inactive

Q: With `O=c1c(O)c(O)c1=O` as the molecule, how does the Potency read?
A: inactive

Q: For `NNC(=O)CCCCC(=O)NN`, which Potency is on record?
A: inactive

Q: Which Potency does the source give for `Cc1ccc(O)c(C(=O)c2ccccc2)c1` here?
A: inactive

Q: Which Potency does the source give for `CCCCCCC(O)CO` (centres undefined) here?
A: inactive

Experiment: A CellTox Green Cytotoxicity Assay to monitor cytotoxicity in HepG2 cells - 40 hour (AID 1224879); note: nearly all actives have a fitted effect of over 40% in size; note: potency is the fitted concentration of half-maximal effect
Conditions: CellTox Green fluorescence; series mostly up to 76.8 µM
How it was run: as §1

Q: For `CC(O)C(CO)C(C)O` (centres undefined), which Potency is on record?
A: inactive

Q: For `Cc1cc(O)c(Cl)cc1C`, which Potency is on record?
A: 49 µM (active)

Q: With `CCCCCCCCCCCCCCCCN(C)C` as the molecule, how does the cytotoxicity increase read?
A: 0.0455% [at 6.97 µM] (inactive)

Q: With `Cc1ccc2ccccc2n1` as the molecule, how does the Potency read?
A: inactive

Q: With `CCCCC(CC)COC(=O)CC#N` (centres undefined) as the molecule, how does the Potency read?
A: inactive

Q: Which Potency does the source give for `CCCCCCCCCCCBr` here?
A: inactive

Q: For `COC(=O)C(c1ccccc1Cl)N1CCc2sccc2C1` (centres undefined), which Potency is on record?
A: inactive

Q: For `CCO/C=C1\N=C(c2ccccc2)OC1=O`, which Potency is on record?
A: inactive

Q: Which Potency does the source give for `C=CCN(CC=C)CC=C` here?
A: inactive

Q: With `CC[N+](C)(CC)CC` as the molecule, how does the Potency read?
A: inactive

Q: With `C/C(Cl)=C/CCl` as the molecule, how does the Potency read?
A: inactive

Q: With `C=CC(C)(CCC=C(C)C)OC(=O)C(C)C` (centres undefined) as the molecule, how does the Potency read?
A: inactive

Q: Which Potency does the source give for `CCCCC(O)/C=C(C)/C=C/C=C/C(=O)N1CCCC1=O` (centres undefined) here?
A: inactive

Q: Which Potency does the source give for `CCOCCOCCOC(C)=O` here?
A: inactive

Q: With `CC12CCCC=C1C(=O)OC2=O` (centres undefined) as the molecule, how does the Potency read?
A: inactive

Q: For `CCCc1ccc(O)c(OC)c1`, which Potency is on record?
A: inactive

Q: Which Potency does the source give for `COc1cc(OC)cc(OC)c1` here?
A: inactive

Q: For `CCCCCCC(=O)c1ccccc1`, which Potency is on record?
A: inactive

Q: For `CC(=O)SC[C@@H](C)C(=O)N1CCC[C@H]1C(=O)N[C@@H](Cc1ccccc1)C(=O)O`, which Potency is on record?
A: inactive

Q: Which Potency does the source give for `CN(C)CCc1c[nH]c2ccc(C[C@H]3COC(=O)N3)cc12` here?
A: inactive

Q: For `CCCCCCCCS(=O)(=O)O`, which Potency is on record?
A: inactive

Q: Which Potency does the source give for `CC(C)(C)C(=O)NCCCC(=O)O` here?
A: inactive

Q: With `CC(C)(C)NCC(O)COc1cccc2c1CCC(=O)N2` (centres undefined) as the molecule, how does the Potency read?
A: inactive

Q: With `O=C(c1ccccc1)c1cccc(O)c1` as the molecule, how does the Potency read?
A: inactive

Q: For `CCNC(=O)C(C)OC(=O)Nc1ccccc1` (centres undefined), which Potency is on record?
A: inactive

Q: With `Cc1ccccc1OCC(=O)O` as the molecule, how does the Potency read?
A: inactive

Q: With `Nc1nc(Cl)cc(Cl)n1` as the molecule, how does the Potency read?
A: inactive

Q: Which Potency does the source give for `O=C(O)Cc1c(Cl)ccc(Cl)c1Cl` here?
A: inactive

Q: With `CCCCCC(=O)CC` as the molecule, how does the Potency read?
A: inactive

Q: Which Potency does the source give for `CC(C)(Sc1cc(C(C)(C)C)c(O)c(C(C)(C)C)c1)Sc1cc(C(C)(C)C)c(O)c(C(C)(C)C)c1` here?
A: inactive

Q: Which Potency does the source give for `COc1cc(S(N)(=O)=O)cc(C(=O)O)c1OC` here?
A: inactive

Q: For `C=CCCCCCCCCCCCCCC`, which cytotoxicity increase is on record?
A: -1.48% [at 15.8 µM] (inactive)

Q: With `CC(C)(C)c1ccc(C(=O)CCCCl)cc1` as the molecule, how does the Potency read?
A: inactive

Q: Which Potency does the source give for `CN(C)CCC[C@@]1(c2ccc(F)cc2)OCc2cc(C#N)ccc21` here?
A: inactive

Q: Which Potency does the source give for `O=c1c(O)c(O)c1=O` here?
A: inactive

Q: For `NNC(=O)CCCCC(=O)NN`, which Potency is on record?
A: inactive

Q: With `Cc1ccc(O)c(C(=O)c2ccccc2)c1` as the molecule, how does the Potency read?
A: inactive

Q: With `CCCCCCC(O)CO` (centres undefined) as the molecule, how does the Potency read?
A: inactive

Experiment: qHTS RealTime-Glo MT Cell Viability Assay in HEK293 cells - 0 hour (AID 1224880); note: top concentration of the series differs between compounds; nearly all actives have a fitted effect of over 45% in size
Conditions: RealTime-Glo luminescence; series mostly up to 76.8 µM
How it was run: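 HEK293 + NanoLuc + prosubstrate, 600 cells/well; 5 h, 37 C/5% CO2; compound 23 nL in DMSO by pintool; 37 C; luminescence read at 0, 8, 16, 24, 32 and 40 h time points.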

Q: For `CC(O)C(CO)C(C)O` (centres undefined), which Potency is on record?
A: inactive

Q: Which Potency does the source give for `Cc1cc(O)c(Cl)cc1C` here?
A: inactive

Q: Which activity change, negative = cytotoxicity does the source give for `CCCCCCCCCCCCCCCCN(C)C` here?
A: 2.86% [at 6.97 µM] (inactive)

Q: For `Cc1ccc2ccccc2n1`, which Potency is on record?
A: inactive

Q: Which Potency does the source give for `CCCCC(CC)COC(=O)CC#N` (centres undefined) here?
A: inactive

Q: Which Potency does the source give for `CCCCCCCCCCCBr` here?
A: inactive

Q: For `COC(=O)C(c1ccccc1Cl)N1CCc2sccc2C1` (centres undefined), which Potency is on record?
A: inactive

Q: With `CCO/C=C1\N=C(c2ccccc2)OC1=O` as the molecule, how does the Potency read?
A: inactive

Q: Which Potency does the source give for `C=CCN(CC=C)CC=C` here?
A: inactive

Q: With `CC[N+](C)(CC)CC` as the molecule, how does the Potency read?
A: inactive

Q: With `C/C(Cl)=C/CCl` as the molecule, how does the Potency read?
A: inactive

Q: For `C=CC(C)(CCC=C(C)C)OC(=O)C(C)C` (centres undefined), which Potency is on record?
A: inactive

Q: For `CCCCC(O)/C=C(C)/C=C/C=C/C(=O)N1CCCC1=O` (centres undefined), which Potency is on record?
A: inactive

Q: Which Potency does the source give for `CCOCCOCCOC(C)=O` here?
A: inactive

Q: With `CC12CCCC=C1C(=O)OC2=O` (centres undefined) as the molecule, how does the Potency read?
A: inactive

Q: Which Potency does the source give for `CCCc1ccc(O)c(OC)c1` here?
A: inactive

Q: For `COc1cc(OC)cc(OC)c1`, which Potency is on record?
A: inactive

Q: Which Potency does the source give for `CCCCCCC(=O)c1ccccc1` here?
A: inactive

Q: Which Potency does the source give for `CC(=O)SC[C@@H](C)C(=O)N1CCC[C@H]1C(=O)N[C@@H](Cc1ccccc1)C(=O)O` here?
A: inactive

Q: With `CN(C)CCc1c[nH]c2ccc(C[C@H]3COC(=O)N3)cc12` as the molecule, how does the Potency read?
A: inactive

Q: Which Potency does the source give for `CCCCCCCCS(=O)(=O)O` here?
A: inactive

Q: With `CC(C)(C)C(=O)NCCCC(=O)O` as the molecule, how does the Potency read?
A: inactive

Q: With `CC(C)(C)NCC(O)COc1cccc2c1CCC(=O)N2` (centres undefined) as the molecule, how does the Potency read?
A: inactive

Q: With `O=C(c1ccccc1)c1cccc(O)c1` as the molecule, how does the Potency read?
A: inactive

Q: With `CCNC(=O)C(C)OC(=O)Nc1ccccc1` (centres undefined) as the molecule, how does the Potency read?
A: inactive

Q: For `Cc1ccccc1OCC(=O)O`, which Potency is on record?
A: inactive

Q: With `Nc1nc(Cl)cc(Cl)n1` as the molecule, how does the Potency read?
A: inactive

Q: Which Potency does the source give for `O=C(O)Cc1c(Cl)ccc(Cl)c1Cl` here?
A: inactive

Q: For `CCCCCC(=O)CC`, which Potency is on record?
A: inactive

Q: For `CC(C)(Sc1cc(C(C)(C)C)c(O)c(C(C)(C)C)c1)Sc1cc(C(C)(C)C)c(O)c(C(C)(C)C)c1`, which Potency is on record?
A: inactive

Q: With `COc1cc(S(N)(=O)=O)cc(C(=O)O)c1OC` as the molecule, how does the Potency read?
A: inactive

Q: Which activity change, negative = cytotoxicity does the source give for `C=CCCCCCCCCCCCCCC` here?
A: -0.897% [at 15.8 µM] (inactive)

Q: With `CC(C)(C)c1ccc(C(=O)CCCCl)cc1` as the molecule, how does the Potency read?
A: inactive

Q: For `CN(C)CCC[C@@]1(c2ccc(F)cc2)OCc2cc(C#N)ccc21`, which Potency is on record?
A: inactive

Q: Which Potency does the source give for `O=c1c(O)c(O)c1=O` here?
A: inactive

Q: With `NNC(=O)CCCCC(=O)NN` as the molecule, how does the Potency read?
A: inactive

Q: Which Potency does the source give for `Cc1ccc(O)c(C(=O)c2ccccc2)c1` here?
A: inactive

Q: With `CCCCCCC(O)CO` (centres undefined) as the molecule, how does the Potency read?
A: inactive
